# PubChem BioAssay AID1851 (National Center for Advancing Translational Sciences (NCATS), 2009)
# About 4,000 (25%) of roughly 16,000 compounds were called active. About 26% were inconclusive and are not listed. Calls follow the shape of the dose curve; as a rule, active = well fitted curve in the direction sought with a large enough effect; inconclusive = small, poorly fitted or top-dose-only effect, or effect the other way; inactive = no such curve, though single readings can be large or run the other way. Only a sample is shown.
# Target: Cytochrome P450 2C9 (Homo sapiens) (UniProt P11712)
# Assay: Cytochrome panel assay with activity outcomes
# Details: recombinant CYP, pro-luciferin dealkylation, luminescence, p450-cyp2c9; series mostly up to 57.1 µM
# % is scaled to controls: 0 for no effect and ±100 for the full control effect.
# Cytochrome P450 2C9 (Homo sapiens), sequence (P11712 whole entry, looked up): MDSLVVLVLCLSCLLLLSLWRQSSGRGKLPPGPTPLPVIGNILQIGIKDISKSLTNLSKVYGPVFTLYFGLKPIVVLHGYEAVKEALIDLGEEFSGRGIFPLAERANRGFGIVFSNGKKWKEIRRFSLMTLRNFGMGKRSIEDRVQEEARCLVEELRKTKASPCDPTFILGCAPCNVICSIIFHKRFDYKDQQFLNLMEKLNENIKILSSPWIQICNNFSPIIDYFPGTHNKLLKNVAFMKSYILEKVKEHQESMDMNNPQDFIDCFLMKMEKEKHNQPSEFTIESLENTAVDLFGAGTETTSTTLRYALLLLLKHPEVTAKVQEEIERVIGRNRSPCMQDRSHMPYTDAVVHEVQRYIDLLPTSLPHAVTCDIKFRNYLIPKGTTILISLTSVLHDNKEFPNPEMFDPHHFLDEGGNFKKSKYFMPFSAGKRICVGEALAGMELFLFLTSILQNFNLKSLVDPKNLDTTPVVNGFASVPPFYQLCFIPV
SMILES,AC50,"activity, negative = inhibition"
C=CCOc1cccc(/C=N/NC(=O)C(=O)NCc2ccco2)c1,inactive,–
COc1ccccc1CNC(=O)c1cc2c(C)nn(Cc3ccc(F)cc3)c2s1,2.24 µM (active),–
CCNC(=S)NNC(=O)c1cccc(Br)c1,inactive,–
COc1ccc(Oc2ncc3nc(-c4cccs4)c(=O)n(C)c3n2)cc1,3.16 µM (active),–
COCCNc1nc(-c2ccccc2Cl)nc2ccccc12,–,0.695% [at 2.29 µM] (inactive)
NC(=O)c1ncn([C@@H]2O[C@@H](CO)[C@@H](O)[C@H]2O)c1O,inactive,–
O=C(Cn1cccc1C(=O)c1ccccc1)NCc1cccs1,inactive,–
O=C(O)[C@@H]1[C@@H]2C[C@H]3c4[nH]c5ccccc5c4CCN3C[C@@H]2CC[C@@H]1O,–,13.2% [at 25.6 µM] (inactive)
CCn1cc(-c2nnnn2-c2ccc(Cl)cc2)c(=O)c2ccccc21,inactive,–
Cc1ccc2c(c1)N(CC(=O)NC1CCCc3ccccc31)C(=O)CO2 (centres undefined),inactive,–
CNS(=O)(=O)c1ccccc1C(=N)c1ccccc1,–,9.68% [at 11.4 µM] (inactive)
COC(=O)C1=C(C)NC(C)=C([N+](=O)[O-])[C@H]1c1ccccc1C(F)(F)F,2 µM (active),–
N#CC1=C(N)OC2=C(C(=O)CCC2)C12CCC1(CC2)OCCO1,inactive,–
CCNc1ncc2nc(-c3ccc(Cl)cc3)c(=O)n(Cc3cccc(OC)c3)c2n1,inactive,–
COc1ccc(/C=C2\N=C(SC)N(C)C2=O)cc1,25.1 µM (active),–
O=c1cnc2cnc(OCc3ccccc3)nc2n1Cc1ccc(F)cc1,inactive,–
O=C(Nc1ccccc1)N[C@H]1C[C@H](C(=O)O)Nc2cc(Cl)cc(Cl)c21,inactive,–
COc1ccc(CC(=O)O/N=C(\N)Cc2ccc(OC)cc2)cc1,inactive,–
CC(C)CC(=O)N1CCC(O)(CS(=O)(=O)Cc2ccc(Cl)cc2)CC1,inactive,–
CSc1nc(C)cc(Nc2ccc(O)c(CN3CCOCC3)c2)n1,–,-8.69% [at 11.4 µM] (inactive)
N=C(N)c1ccccc1,inactive,–
COc1cccc(/C=N/NC(=O)C(=O)NCc2cccnc2)c1,22.4 µM (active),–
O=C1Nc2ccccc2Nc2ncccc21,inactive,–
Cc1cc(/C=N\NC(=O)c2cccs2)c(C)n1-c1ccc2ncccc2c1,3.16 µM (active),–
CCNc1ncc2nc(-c3cccs3)c(=O)n(C[C@H]3CCCO3)c2n1,inactive,–

SMILES,AC50,"activity, negative = inhibition"
Cn1nc(C(F)(F)F)c(/C=N/OCc2c(Cl)cccc2Cl)c1Cl,1.58 µM (active),–
Cc1sc(N)c(C(=O)c2cccc(C(F)(F)F)c2)c1C,inactive,–
C=CC[C@@H]1C=C[C@@H](O/N=C\[C@@H](OC)[C@H](C)/C=C\CC(=O)OC)[C@@H](CO)O1,–,21.3% [at 11.4 µM] (inactive)
CCN(CC)C(=O)CSc1nc2ccc(NC(=O)CSc3nnc(COc4ccccc4C)n3C)cc2s1,1.58 µM (active),–
COc1cc2c(cc1OC)CN(C(=S)Nc1ccccc1)CC2,4.47 µM (active),–
CC(=O)N1CCN(S(=O)(=O)c2ccccc2)C1c1ccccc1 (centres undefined),inactive,–
Clc1ccc(Cn2c(CN3CCCC3)nc3ccccc32)cc1,inactive,–
O=C(NCCc1ccc(Cl)cc1)c1ncn[nH]1,inactive,–
Cn1c(=O)c(-c2ccc(Cl)cc2)nc2cncnc21,inactive,–
Cc1ccccc1Oc1ncnc2oc(-c3ccccc3)cc12,3.98 µM (active),–
Cc1ccc(-c2cc(C(F)F)n3ncc(C(=O)Nc4c(C)nn(Cc5c(Cl)cccc5Cl)c4C)c3n2)cc1,1 µM (active),–
Cc1ccc(C)c(-c2cc(C(=O)NCc3cccs3)c3ccccc3n2)c1,1.26 µM (active),–
Cn1c(=O)c(-c2ccc(Cl)cc2)nc2cnc(Nc3ccccc3)nc21,inactive,–
C(=C\c1nnc(-c2cccs2)o1)/c1ccccc1,14.1 µM (active),–
C=CCNc1nc(-c2ccc(Cl)cc2)cs1,22.4 µM (active),–
CC(=O)c1cc2ccccc2oc1=O,inactive,–
COc1ccc(C(C(=O)NCc2ccccc2)N(Cc2cccs2)C(=O)c2cnccn2)cc1 (centres undefined),7.94 µM (active),–
Cc1ccc(C(=O)Nc2c(C#N)c(C)c(C)n2Cc2ccccc2)cc1,3.55 µM (active),–
CCN(CC)S(=O)(=O)c1ccc(OC)c(NC(=O)c2cc([N+](=O)[O-])ccc2Cl)c1,inactive,–
Cn1c(CNS(=O)(=O)c2ccc(Cl)cc2)n[nH]c1=S,inactive,–
CC(C)(C)[C@@]1(O)CCN2C[C@@H]3c4ccccc4CCc4cccc(c43)[C@@H]2C1,1.58 µM (active),–
CCN1CCCC1CNC(=O)CSCc1nc(-c2ccccc2C)oc1C (centres undefined),inactive,–
O=C(c1csnn1)N1CCC2(CCCN(c3ccccc3)C2)CC1,7.94 µM (active),–
Cc1ccc(OCC(=O)N2CCN(c3ccc([N+](=O)[O-])c(N4CCOCC4)c3)CC2)cc1,7.94 µM (active),–
